Screen size: about 1,700 compounds; about 65 (4%) were called active. Rule as the data show it: active = Nile Red retention ratio vs DMSO above about 190%; inactive = the rest. Not all results are given here.
Tested on: Candida albicans drug resistance protein 2 (Cdr2) efflux pump, expressed in S. cerevisiae
Assay: inhibitors of Candida albicans Cdr2 efflux pump, confirmation, S. cerevisiae AD/CaCDR2, flow cytometry, cherry pick 1, singleplex (AID 588520);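 also: higher ratio means more blocking of Cdr2 efflux of the dye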
Settings: at 10 µM, active compounds read high

Nile Red retention ratio vs DMSO, inactive:
COc1ccccc1/C=C/C=N/n1c(-c2ccc(Cl)cc2Cl)n[nH]c1=S 119%
Cc1cc(/C=N/NC(=O)CC2(C)OCCO2)c(C)n1-c1ccc(Cl)c(Cl)c1 101%
CSCCC(NC(=O)COc1ccccc1)C(=O)OCCOc1ccc(Br)cc1 (stereo unspecified) 91.4%
CCCCCC(=O)Nc1ccc(C(=O)N/N=C/c2ccc([N+](=O)[O-])cc2)cc1 105%
CCOC(=O)CNC(=O)CSc1nnnn1-c1cc(C)ccc1C 102%
Cc1cccc(NC(=O)COc2ccccc2C)n1 95.6%
O=C(Nc1ccc(NC(=O)c2cccs2)cc1)c1ccc2ccccc2c1 108%
C[n+]1ccc(/C=C/c2c[nH]c3ccccc23)cc1 140%
Cc1ccc(Cn2c(C)nc3c(c2=O)c2nc4ccccc4nc2n3Cc2ccco2)cc1 104%
O=C1NC(=O)C2C1C(c1ccc([N+](=O)[O-])cc1)=NN2Cc1ccccc1 (stereo unspecified) 112%
O=S(=O)(c1ccccc1)N1CCc2ccccc21 83.1%
CCOc1ccc(/C=C2\SC(=S)N(NC(=O)c3ccncc3)C2=O)cc1OC 105%
CCCc1nc(N2CCN(C)CC2)c2sc(=S)n(-c3ccccc3)c2n1 99.6%
COc1ccc(-c2sc3ccccc3c2-c2ccc(OCCN3CCOCC3)cc2)cc1 101%
Cc1csc(NC(=O)c2ccc(-c3ccc(Cl)cc3Cl)o2)n1 104%
CCNc1c(NS(=O)(=O)c2ccc(C3CCCCC3)cc2)c(=O)oc2ccccc12 98.7%
O=C(Cc1ccc(Br)cc1)N1CCN(c2ccccn2)CC1 85.2%
CC12CCC(C(=O)N(c3cccc(Cl)c3)C1=O)C2(C)C (stereo unspecified) 110%
COc1ccc2[nH]c3c(C)c4cc[n+](C)cc4c(C)c3c2c1 97.2%
COc1ccc(NC(=S)N2CCc3cc(OC)c(OC)cc3C2)cc1 99.3%
Cc1ccc(OCc2cc(C(=O)N(C)CCc3ccccc3)no2)cc1C 97.7%
Cc1ccc(Cn2nnc3c(=O)[nH]c(C4CCN(S(=O)(=O)/C=C/c5ccccc5)CC4)nc32)cc1 93%
O=C(CN1C(=O)C2C3CCC(C3)C2C1=O)Oc1ccc2ccccc2c1 (stereo unspecified) 105%
CCOc1ccc2nc(Cl)c(C3CC(c4ccccc4)=NN3C(=O)c3cccs3)cc2c1 (stereo unspecified) 131%
C/C(N)=C(/C#N)C(=O)COC(=O)c1cc(-c2cccc(Br)c2)nc2ccccc12 110%
COc1ccccc1NC(=O)C1CCCN1S(=O)(=O)c1ccc(Cl)cc1 (stereo unspecified) 99.7%

Reference: PubChem BioAssay AID588520 (NMMLSC, 2011)
